# Experimental data: PubChem BioAssay (NCI)
# This is part of a sample that, as a whole, favours compounds with a hit. Of some 83,000 tested, about 20% had one in any assay.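 For each line, cells grew in 96-well plates with the test compound present at a single concentration for 48 hours.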 A number with no mark means an inactive call. Activity calls are given as the source filed them. How the source made its calls: active means growth percent below 10; inactive means the rest.
# Assays:
# Assay in all cases: NCI-60 one-dose screen, 48 h (100 = growth as untreated, 0 = no growth, -100 = all killed)
# Conditions in all cases: 10 µM unless noted
# HCT-15 colon = test system: HCT-15 colon
# HT29 colon = test system: HT29 colon
# SNB-75 CNS = test system: SNB-75 CNS
# SNB-19 CNS = test system: SNB-19 CNS
# U251 CNS = test system: U251 CNS
# PC-3 prostate = test system: PC-3 prostate
# UACC-62 melanoma = test system: UACC-62 melanoma
# LOX IMVI melanoma = test system: LOX IMVI melanoma
# SK-MEL-28 melanoma = test system: SK-MEL-28 melanoma
# SK-MEL-5 melanoma = test system: SK-MEL-5 melanoma
Compound,growth (HCT-15 colon),growth (HT29 colon),growth (SNB-75 CNS),growth (SNB-19 CNS),growth (U251 CNS),growth (PC-3 prostate),growth (UACC-62 melanoma),growth (LOX IMVI melanoma),growth (SK-MEL-28 melanoma),growth (SK-MEL-5 melanoma)
CC1CN1CCCCN1CC1C (stereo unspecified),103%,87%,81.1%,109%,104%,95%,113%,101%,100%,–
CCOP(=O)(NC[C@H]1O[C@](O)(CO)[C@@H](O)[C@@H]1O)OCC,100%,96.2%,80.2%,97%,101%,85.9%,99.8%,92.8%,116%,–
O=C(Nc1ccc(Br)cc1)c1cc(Br)cc(Br)c1O,-14.6% (active),23.5%,-10.5% (active),11%,6.11% (active),9.67% (active),-14.2% (active),-7.5% (active),33.7%,–
CCc1ccccc1[C@@H]1C[C@]2(C)CCO[C@@H]2OO1,107%,98.4%,84.7%,93.6%,99.2%,100%,99.9%,99.9%,110%,–
N#CC1C(C#N)C2CCC1C1C2N1c1ccccc1 (stereo unspecified),97.9%,114%,87.1%,104%,111%,–,105%,103%,106%,104%
Cc1cc(NC(=O)NCc2ccc(N3C(N)=NC(N)=NC3(C)C)cc2)ccc1S(=O)(=O)F,62.2%,11.3%,56%,34.3%,32.7%,–,11.6%,16.7%,57.4%,21%
Cc1c2cc(Cl)c3ccccc3c2c[n+]2ccccc12,103%,88.9%,-15.7% (active),-26.3% (active),0.443% (active),–,29.1%,84.6%,-27.2% (active),-43.5% (active)
COc1ccc(S(=O)(=O)Nc2c(/C=C\c3cc(OC)c(OC)c(OC)c3)ccc(OC)c2O)cc1OC,15.6%,10%,43.8%,39%,12.9%,28.2%,45.2%,21.6%,58.6%,–
O=C(CN1CCN(C(=O)c2ccco2)CC1)Nc1ccc(Cl)cc1C(=O)c1ccccc1Cl,81.9%,89.4%,67.8%,99.2%,91.3%,73.9%,58.5%,79.9%,110%,–
Cc1ccc(C(Cc2ccccc2)NCCO)cc1 (stereo unspecified),103%,65.4%,87.1%,99.3%,87.8%,69.4%,94.7%,100%,61.9%,–
Cn1cc(-c2csc(-c3cn(CCCCN4CCCCC4)c4ccccc34)n2)c2cccnc21,-74.9% (active),-85.6% (active),53.1%,-32.1% (active),-72.3% (active),51.3%,–,-72.6% (active),-79.2% (active),–
C[C@]12C[C@@H](CO)[C@H](O)C[C@@H]1CC[C@@H]1[C@@H]2CC[C@]2(C)[C@@H](O)CC[C@@H]12,105%,84%,107%,108%,96.1%,95.1%,106%,–,105%,–
CC1=C(CCCOC(=O)CN)C2=C(C)C3(CC3)[C@@](C)(O)C(=O)C2=C1,77.6%,69.9%,97%,91.2%,82.3%,69.4%,90.8%,88.6%,115%,–
CC(C)(C)C(=O)OCOP(=O)(OCOC(=O)C(C)(C)C)C1CCCN(O)C1=O (stereo unspecified),7.4% (active),2.01% (active),47.6%,2.57% (active),–,24.2%,–,17.6%,-23.8% (active),-13.5% (active)
O=C(CC1(O)C(=O)N(Cc2ccccc2)c2ccccc21)c1ccc(C(=O)NCC2CCC3(CC2)OOC2(CCCCC2)OO3)cc1 (stereo unspecified),0.81% (active),-51.6% (active),-75.6% (active),20.3%,–,-61% (active),0.976% (active),-84.1% (active),63.1%,–
CC(=O)OC1CCC2C3CCC4=C/C(=N/OC(=O)c5ccc(N(CCCl)CCCl)cc5)CCC4(C)C3CC(C)C12 (stereo unspecified),71.6%,46.8%,70.5%,62.9%,–,77.1%,72.5%,15.5%,108%,67.5%
CC(C)OC(=O)[C@H](C)NP(=O)(Oc1ccccc1)C1CCCN(O)C1=O (stereo partly specified),93.1%,91.7%,108%,98.8%,–,94.5%,71.8%,85.3%,52.2%,–
O=C(NCCN1CC1)C(=O)NCCN1CC1,95.2%,68.9%,76%,101%,–,93.2%,91.7%,80.2%,102%,94.6%
CC1[C@H](C)OC(=O)CC(O)CC(O)CC(O)CCC(O)C(O)C[C@]2(O)CC(O)C(C(=O)O)C(CC(OC3O[C@H](C)[C@@H](O)[C@H](N)[C@@H]3O)/C=C/C=C/C=C/C=C/CC/C=C/C=C/[C@H](C)[C@H]1O)O2 (stereo partly specified),109%,107%,103%,109%,–,98.7%,109%,89.7%,110%,97.2%
C[C@@H]1O[C@@H](O[C@H]2C[C@@H](O)[C@]3(CO)C4C(CC[C@]3(O)C2)[C@@]2(O)CC[C@H](C3=CC(=O)OC3)[C@@]2(C)C[C@H]4O)[C@H](O)[C@H](O)[C@H]1O (stereo partly specified),-74.6% (active),-85.2% (active),-83.9% (active),-94.6% (active),–,6.86% (active),-66.5% (active),-88.2% (active),-87.6% (active),-95.5% (active)
COC(=O)C1OC(Oc2ccc(N(CCCl)CCCl)cc2)C(OC(C)=O)C(OC(C)=O)C1OC(C)=O (stereo unspecified),83.3%,80.7%,59.2%,92.6%,–,78%,79.6%,77.2%,83.5%,92.1%
Nc1c(F)cc(-c2nc3cc(F)ccc3[se]2)cc1F,22%,46.4%,92.2%,104%,–,72.1%,66.5%,89.3%,116%,56.1%
COC(=O)[C@]12CCC(C)(C)C[C@H]1[C@H]1C(=O)C[C@@H]3[C@@]4(C)C[C@@]5(CC(C)(C)[C@@H]4CC[C@@]3(C)[C@]1(C)CC2)OO[C@@](C)(C(F)(F)F)O5,95.3%,102%,74.9%,91.7%,–,86.7%,84.3%,95.7%,107%,99.5%
COc1cc(/C=C/[N+](=O)[O-])c([N+](=O)[O-])cc1OC,-45.2% (active),-66% (active),55.3%,96.3%,–,51.5%,-7.94% (active),-68.1% (active),38.4%,56.2%
CN(C)C1C(=O)C(C(N)=O)=C(O)C2(O)C(=O)C3=C(O)c4c(O)cccc4C(C)(O)C3CC12.[Cl][Sb]([Cl])[Cl] (stereo unspecified),26.7%,38.5%,40.5%,36.6%,–,15.9%,26.4%,25.8%,47%,15.6%
CC(=O)/C=C/c1ccc2c(c1)OCO2,99.7%,106%,79.2%,84.6%,–,95.8%,90.2%,109%,107%,100%
COc1ccc(O)c(CNC(=O)CN2CCCC2=O)c1,103%,104%,81.3%,103%,–,92.1%,96.6%,–,99.4%,107%
CC[C@@H]1[C@@H](C)O[C@@](O)([C@@H](C)[C@H](O)[C@H](C)[C@H]2OC(=O)/C=C/C=C/[C@H](C)[C@@H]([C@@H](C)[C@@H](O)[C@H](C)[C@@]3(O)C[C@@H](O[C@H]4C[C@@H](O)[C@H](O)C(C)O4)[C@H](CC)[C@@H](C)O3)OC(=O)/C=C/C=C/[C@@H]2C)C[C@H]1O[C@@H]1C[C@@H](O)[C@H](O)C(C)O1 (stereo partly specified),-84.4% (active),-84% (active),-97.6% (active),-81.6% (active),–,-88.4% (active),-73.3% (active),-94% (active),-92.1% (active),-96.2% (active)
